RORgamma inh = qHTS for inhibitors of ROR gamma transcriptional activity | Potency, µM (top dose mostly 53.6 µM), usual class: inhibitors | Nuclear receptor ROR-gamma (Mus musculus), P51450 | Drosophila S2 Gal4-RORgamma UAS-luciferase reporter, 20 h | 310,000 tested, 5.4% active; also: nearly all actives have a fitted effect of over 60% in size
Target sequence (P51450 whole entry, looked up, the tested form may be a part): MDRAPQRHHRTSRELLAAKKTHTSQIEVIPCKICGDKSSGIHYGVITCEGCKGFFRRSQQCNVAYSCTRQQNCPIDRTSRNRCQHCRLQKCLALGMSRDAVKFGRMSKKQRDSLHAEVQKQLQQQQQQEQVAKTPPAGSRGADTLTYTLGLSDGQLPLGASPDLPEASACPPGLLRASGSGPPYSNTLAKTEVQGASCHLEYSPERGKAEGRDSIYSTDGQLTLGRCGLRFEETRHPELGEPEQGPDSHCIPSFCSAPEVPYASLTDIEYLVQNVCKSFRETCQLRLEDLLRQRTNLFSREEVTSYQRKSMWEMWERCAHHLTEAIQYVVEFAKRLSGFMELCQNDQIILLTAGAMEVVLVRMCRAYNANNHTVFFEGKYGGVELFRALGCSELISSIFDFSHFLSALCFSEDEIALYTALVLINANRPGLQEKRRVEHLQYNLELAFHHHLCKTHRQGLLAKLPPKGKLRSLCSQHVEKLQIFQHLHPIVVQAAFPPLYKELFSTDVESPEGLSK
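Drosophila Schneider cells stably carrying a metallothionein-driven Gal4 DBD–ROR gamma fusion and a UAS-Photinus luciferase reporter were exposed to compound for 1 hr, then induced with copper sulfate (700 uM final) for 20 hr at ambient temperature before luminescence reading.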
Gal4-VP16 FLuc = VP16 counterscreen qHTS for inhibitors of ROR gamma transcriptional activity | Drosophila S2 Gal4-VP16 UAS-luciferase, luminescence, 20 h | Potency, µM (titrated, usually from 53.6 µM), hits mostly inhibitors | 310,000 tested, 3.5% active;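 also: Gal4-VP16 expression switched on by copper sulfate through the metallothionein promoter; nearly all actives have a fitted effect of over 50% in size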
SW480 rereplic = A quantitative high throughput screen for small molecules that induce DNA re-replication in SW480 colon adenocarcinoma cells. SW480 DNA re-replication, Hoechst DNA content imaging, 48 h. Potency, µM (top dose mostly 46.1 µM), most hits filed as activators. 340,000 tested, 1.8% active; also: nearly all actives have a fitted effect of over 55% in size
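First, 250 cells per well were seeded. Next, compound or vehicle (23 nL) was pinned in, plates sat 48 hr at 37 C. Finally Hoechst was added for 40 min before fluorescence scanning.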
ELG1 repair inh = qHTS screen for small molecules that inhibit ELG1-dependent DNA repair in human embryonic kidney (HEK293T) cells expressing luciferase-tagged ELG1; HEK293T ELG1-luciferase reporter, luminescence, 16 h; DNA damage induced by 5-fluorouridine; Potency, µM (titrated, usually from 46.1 µM), usual class: inhibitors; 330,000 tested, 2.3% active; AID 504467, 2011; also: nearly all actives have a fitted effect of over 55% in size
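In this reporter screen, reduction of luminescence relative to DMSO vehicle indicated activity. Compounds and 5-fluorouridine were added together to 2,000 cells per well, incubated for 16 hr at 37 °C, then developed with ONE-Glo.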
MCF10A rereplic = A quantitative high throughput screen for small molecules that induce DNA re-replication in MCF 10a normal breast cells; MCF 10A DNA re-replication, Hoechst nuclear intensity, 48 h; Potency, µM (highest dose often 46.1 µM), usual class: activators; 350,000 tested, 2.9% active; AID 624296, 2012; also: nearly all actives have a fitted effect of over 50% in size
A number is an active result; – = inactive; ? = inconclusive; · = no result shown; ! = not confirmed by another sample; [ ] = remark or other dose. Sampled rows, rich in hits. Any-hit rate of the full collection: about 10%. Calls follow the shape of the dose curve; as a rule, active = well fitted curve in the direction sought with a large enough effect; inconclusive = small, poorly fitted or top-dose-only effect, or another doubt; inactive = no such curve, though single readings can be large; an effect the other way counts as inactive or inconclusive.

SMILES | RORgamma inh | Gal4-VP16 FLuc | SW480 rereplic | ELG1 repair inh | MCF10A rereplic
CCC(=O)Oc1ccc(C(=O)Nc2ccc3c(c2)C(=O)N(C2CCCCC2)C3=O)cc1 | – | ? | ? | ? | 23.1µM
Cc1[nH]c(SCC(=O)Nc2cc(S(C)(=O)=O)ccc2Cl)nc1Cc1ccccc1 | · | · | – | ? | –
Cc1c(C)n(Cc2ccccc2)c2ncnc(NN)c12 | ? | 16µM | – | – | –
C/C(=N\Nc1cc(C)nc(NCc2ccccc2)n1)c1cccc([N+](=O)[O-])c1 | – | – | – | – | –
COc1ccc(C)cc1NC(=O)CSc1nnc2ccc(-c3ccncc3)nn12 | · | · | – | – | –
Cn1c(=O)oc2cc(S(=O)(=O)N3CCCC(C(=O)N4CC=C(c5ccccc5)CC4)C3)ccc21 (stereo unspecified) | – | ? | · | 5.8µM | ·
O=[N+]([O-])c1cccc(COc2cccc(CN3CCCC3)c2)c1 | · | · | ? | · | –
C[C@]12C[C@@](C)(C=C1/C=C/c1ccccc1)C(=O)C[C@H]2c1ccccc1 | – | – | · | · | ·
S=C(N/N=C1\CCc2ccccc21)NC1CCCCC1 | 1µM | 5.6µM | – | ? | ?
Cc1ccc2nc3c(cc(C(=O)NCCc4ccccc4)c(=N)n3CCCN3CCOCC3)c(=O)n2c1 | – | – | 4.6µM | – | 4.6µM
COc1ccc(N2CC(C(=O)Nc3ccc([N+](=O)[O-])cc3Br)CC2=O)cc1 (stereo unspecified) | – | – | – | – | –
O=[N+]([O-])c1cnc(Nc2ccc(Cl)cn2)c([N+](=O)[O-])c1 | ? | ? | ? | ? | –
N#Cc1ccccc1Cn1cc(/C=N/Nc2ccc([N+](=O)[O-])cn2)c2ccccc21 | – | – | – | 6.5µM | –
O=C(CNCc1ccccc1Cl)Nc1cc(S(=O)(=O)N2CCOCC2)ccc1Cl | · | · | – | ? | –
COc1ccc(-n2cc(-c3ccccc3)[nH]c2=S)cc1 | 2.24µM | 3.55µM | – | ? | –
Cc1cc(C(=O)c2ccc(Cl)cc2)c(NC(=O)CCl)s1 | 10µM | ? | ? | – | 21µM
C=CCOC(=O)C(C#N)c1nc2ccccc2nc1N1CCN(Cc2ccccc2)CC1 (stereo unspecified) | – | – | – | ? | –
N#C/C(=C\c1ccccc1O)C(=O)Nc1ccccn1 | – | – | – | – | –
CC1Cc2c(COc3ccccc3)nc3c(c2CO1)CN(CCOc1ccccc1)CC3 (stereo unspecified) | –[10 µM] | –[10 µM] | · | · | ·
CCn1cc([N+](=O)[O-])c(C(=O)Nc2ccc(Cn3nc(C)cc3C)cc2)n1 | – | – | – | – | –
COC(=O)CCC(C)C1CCC2C3CCC4CC(O)CCC4(C)C3CC(O)C12C (stereo unspecified) | · | · | – | · | 21µM
O=C(NN1C(=O)/C(=C/c2cccnc2)SC1=S)C(c1ccccc1)c1ccccc1 | – | – | – | – | 13µM
Cc1ccc2nc(N/N=C/c3ccco3)cc(C)c2c1 | 6.3µM | ? | ? | ? | 16µM
CN(Cc1ccccc1)C(=S)NC(=O)c1ccccc1 | 1µM | 2.82µM | – | – | –
O=C(Nc1nncs1)C1COc2ccccc2O1 (stereo unspecified) | – | – | – | ? | –
SMILES | RORgamma inh | Gal4-VP16 FLuc | SW480 rereplic | ELG1 repair inh | MCF10A rereplic
CNc1ccc(Br)cc(C(=O)/C=C/c2cccc(Cl)c2Cl)c1=O | – | – | – | – | 16µM
COc1ccccc1-c1cc(C(=O)N/N=C/c2ccc(C)o2)c2ccccc2n1 | · | · | ? | ? | –
COCC(C)NC(=O)c1ccc2nc(-c3ccccc3)c(-c3ccccc3)nc2c1 (stereo unspecified) | · | · | – | ? | –
CCN1CCC(O)(C#Cc2ccccc2)CC1 | – | – | – | – | –
O=C(NC1CCCCC1)C(c1ccc2ncccc2c1)N(Cc1ccccc1)C(=O)c1ccc2c(c1)OCCO2 (stereo unspecified) | – | – | – | ? | –
C/C(CC(=O)Nc1cc(C)ccn1)=N\NC(=O)c1cccc(C)c1 | 11µM | – | – | ? | –
Cc1nn(C)c(-c2n[nH]c(=S)n2-c2ccccc2)c1Cl | 11.2µM | – | – | – | –
COc1ccc(NC(=O)c2ccccc2OCc2ccc(F)cc2)c(OC)c1 | ? | – | – | ? | ?
COC(=O)c1ccc(C2C(C(=O)c3cc4ccccc4o3)=C(O)C(=O)N2c2cc(C)on2)cc1 (stereo unspecified) | – | ? | ? | – | 23µM
CC(C)c1ccc(/C=N/Nc2ccc(C(=O)O)cc2)cc1 | ? | 0.251µM | – | ? | –
Cc1cc(C)c2cc(CN(CCO)C(=O)Nc3ccc(Cl)cc3)c(=O)[nH]c2c1 | – | – | ? | 18µM | ?
COc1ccc(/C=N/NC(=O)c2ccncc2)cc1OC | – | – | – | – | –
O=C(OCCN1C(=O)c2cccc3c(N4CCOCC4)ccc(c23)C1=O)c1cccc(Cl)c1 | – | – | ? | ? | –
CCCCOCCOCCSC#N | – | – | · | · | ·
CCN(C(=O)CSc1nc2n[nH]c(C)c2c(=N)n1-c1ccc(Cl)c(C)c1)c1cccc(C)c1 | 13µM | ? | ? | ? | 8.2µM
CN1C(C(=O)NCc2ccc(OC(F)(F)F)cc2)CC2Cn3c(nc4cc5ccccc5cc43)C21 (stereo unspecified) | – | – | – | – | ?
O=C(NCCN1CCN(Cc2ccccc2)CC1)C1c2ccccc2C(=O)N2CCc3ccccc3C12 (stereo unspecified) | – | – | – | – | –
Cc1ccc(C(=O)N/N=C\c2ccc(-c3ccc(Cl)cc3)o2)cn1 | 2.51µM | 10µM | – | – | ?
Cc1ccc(C)c(NC(=O)CN(C)C(=O)c2ccccc2Cc2ccccc2)c1 | · | · | – | ? | –
O=C(N/N=C/c1ccc2cccc(OCc3ccccc3)c2n1)c1ccc(Br)cc1 | – | – | – | 16µM | ?
Nc1nnc(SCC(=O)N2CCN(c3cccc(Cl)c3)CC2)n1-c1ccccc1 | · | · | – | · | –
CCOC(=O)C1CCN(C(=O)CNC(=O)Cn2c(C)cc3ccccc3c2=O)CC1 | – | – | – | – | ?
N#Cc1c(NCCN)nc(NCc2ccccc2)c2c1CCN(Cc1ccccc1)C2 | – | – | 21µM | 13µM | ?
NNc1nc(-c2ccccc2)c2cc(Br)ccc2n1 | 2.5µM | – | – | – | ?
Cc1ccc(NC(=S)N(Cc2ccccc2)C(C)C)cc1 | 10µM | ? | ? | – | ?
CNC(=O)c1ccc(N(Cc2ccccc2C)S(C)(=O)=O)cc1 | – | – | – | – | –
COc1cc(-c2nnc(-c3cc(OC)c(OC)c(OC)c3)o2)cc(OC)c1OC | – | – | – | 8.2µM | –
